Some test systems named below: DU-145 prostate; K-562 leukemia; MALME-3M melanoma; MDA-MB-231 breast; RXF 393 renal; SF-268 CNS; SF-295 CNS; SF-539 CNS; UACC-257 melanoma; M14 melanoma; HCT-15 colon; HT29 colon; SNB-75 CNS; SNB-19 CNS; U251 CNS; PC-3 prostate; SK-MEL-5 melanoma; UACC-62 melanoma; LOX IMVI melanoma; SK-MEL-28 melanoma.
What all share (assay): NCI-60 one-dose screen, 48 h (100 = growth as untreated, 0 = no growth, -100 = all killed)
Holding throughout (conditions): 10 µM unless noted

These results are taken from PubChem BioAssay (NCI).

About 83,000 compounds went through this panel and 20% of them were active in at least one assay; those are over-represented in the sample as a whole.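 Step 1: grow cells in 96-well plates. Step 2: add test compound at a single concentration. Step 3: incubate 48 h. Step 4: record percent growth.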 A number with no mark means an inactive call. Calls of active or inactive are those of the source. How the source made its calls: active means growth percent below 10; inactive means the rest.

In the case of `O=C(NCc1cn(Cc2cccc(Oc3ccccc3)c2)nn1)c1cccnc1NCc1ccc(Cl)cc1`, the growth with DU-145 prostate was 15%; with K-562 leukemia, 11.8%; in the test on MALME-3M melanoma, 48.2%; in the test with MDA-MB-231 breast, 25.4%; with RXF 393 renal, 3.54% (active); in the test on SF-268 CNS, 45.3%. Further, the growth was 19.7% with SF-295 CNS; -15.3% (active) in the test with SF-539 CNS; 47.3% in the test on UACC-257 melanoma; 6.76% (active) with M14 melanoma; 21.7% with HCT-15 colon; 9.24% (active) in the test on HT29 colon. Moreover, the growth with SNB-75 CNS is 11%; in the test with SNB-19 CNS it was 41.3%; with U251 CNS, 21.2%; with PC-3 prostate it was 10%; with SK-MEL-5 melanoma, 11.3%; in the test on UACC-62 melanoma, 27.8%. In addition, the growth in the test with LOX IMVI melanoma is 39.4%; in the test with SK-MEL-28 melanoma it was 29.5%.
As for `COC(=O)CCCNC(=O)C(=O)c1c(O)c(O)c(C(C)C)c2cc(C)c(-c3c(C)cc4c(C(C)C)c(O)c(O)c(C(=O)C(=O)NCCCC(=O)OC)c4c3O)c(O)c12`, the growth in the test on DU-145 prostate was -0.703% (active); in the test with K-562 leukemia, 6.26% (active); in the test on MALME-3M melanoma, 19.7%; in the test with MDA-MB-231 breast, -16.3% (active); in the test on RXF 393 renal, -6.97% (active); in the test with SF-268 CNS, 8.13% (active). Also, the growth in the test on SF-295 CNS is -7.03% (active); in the test on SF-539 CNS, -1.93% (active); with UACC-257 melanoma it was -21.5% (active); with M14 melanoma it was -20.7% (active); in the test on HCT-15 colon it was 1.55% (active); in the test with HT29 colon it was -22.9% (active). Also, the growth is 49.6% in the test on SNB-75 CNS; 22.5% in the test on SNB-19 CNS; -62.4% (active) in the test on U251 CNS; 21.4% in the test with PC-3 prostate; -68.8% (active) with SK-MEL-5 melanoma; -35.6% (active) in the test on UACC-62 melanoma. In addition, the growth in the test with LOX IMVI melanoma is -85.6% (active); in the test with SK-MEL-28 melanoma, 23.5%.
Take `COc1cc2c(cc1OC)-c1ccc3cc4c(cc3c1N(CCCN1CCCCC1)C2)OCO4`: the growth was 51.1% in the test on DU-145 prostate; 16.9% with K-562 leukemia; 76.7% in the test with MALME-3M melanoma; 34.4% with MDA-MB-231 breast; 43.8% in the test on RXF 393 renal; 44.8% in the test with SF-268 CNS. Also, the growth in the test with SF-295 CNS was 56.9%; in the test on SF-539 CNS it was 61.7%; in the test with UACC-257 melanoma, 64.3%; in the test with M14 melanoma it was 54%; in the test with HCT-15 colon, 47.5%; in the test with HT29 colon it was 25.4%. In addition, the growth in the test with SNB-75 CNS is 51.3%; in the test on SNB-19 CNS, 42.6%; in the test on U251 CNS it was 42.1%; in the test with PC-3 prostate it was 29.3%; in the test on SK-MEL-5 melanoma it was 44.9%; with UACC-62 melanoma, 59.2%. The growth was 32.5% in the test with LOX IMVI melanoma and 80.4% with SK-MEL-28 melanoma.
Consider `CCn1c(Sc2nnc(NC(C)=O)s2)nc2c1c(=O)n(C)c(=O)n2C`, for which the growth with DU-145 prostate was 99.2%; in the test on K-562 leukemia, 95.6%; in the test on MALME-3M melanoma it was 99.1%; in the test on MDA-MB-231 breast, 96%; in the test with RXF 393 renal, 91.2%; with SF-268 CNS it was 90.8%. In addition, the growth is 98% in the test on SF-295 CNS; 92.5% in the test on SF-539 CNS; 103% in the test on UACC-257 melanoma; 91.4% with M14 melanoma; 97.5% in the test with HCT-15 colon; 104% in the test with HT29 colon. Further, the growth was 90% in the test on SNB-75 CNS; 96.8% with SNB-19 CNS; 106% with U251 CNS; 91.9% with PC-3 prostate; 98.6% with SK-MEL-5 melanoma; 93.3% with UACC-62 melanoma. For the same molecule, the growth in the test with LOX IMVI melanoma is 90%; in the test with SK-MEL-28 melanoma, 101%.
Turning to `c1ccc(-c2oc3ccccc3c2-c2ccccc2)cc1`, the growth in the test on DU-145 prostate is 115%; in the test on K-562 leukemia, 67.7%; in the test with MALME-3M melanoma, 110%; in the test with MDA-MB-231 breast, 100%; in the test with RXF 393 renal, 99.1%; in the test on SF-268 CNS, 109%. Further, the growth in the test on SF-295 CNS is 104%; with SF-539 CNS it was 98.5%; in the test on UACC-257 melanoma it was 111%; in the test on M14 melanoma, 102%; in the test on HCT-15 colon, 93.6%; in the test with HT29 colon it was 99%. Moreover, the growth with SNB-75 CNS is 72.5%; in the test with SNB-19 CNS, 99.3%; in the test with U251 CNS, 95.9%; in the test with PC-3 prostate, 90%; with SK-MEL-5 melanoma it was 84.3%; with UACC-62 melanoma it was 80%. The growth in the test with LOX IMVI melanoma was 95.8%; in the test with SK-MEL-28 melanoma it was 113%.
In the case of `COc1ccccc1C(=O)NC(=S)Nc1ccc(-c2nc3ccccc3[nH]2)cc1`, the growth was 42.9% in the test on DU-145 prostate; 48% in the test with K-562 leukemia; 27.5% in the test with MALME-3M melanoma; -10.1% (active) with MDA-MB-231 breast; 49.1% with RXF 393 renal; 49.2% in the test with SF-268 CNS. The growth with SF-295 CNS was 61.3%; in the test with SF-539 CNS, 48.1%; in the test with UACC-257 melanoma, 94.3%; in the test with M14 melanoma, 54.3%; in the test on HCT-15 colon, 59.5%; in the test on HT29 colon, 14.8%. The growth was -62.7% (active) in the test on SNB-75 CNS; 84% with SNB-19 CNS; 29.3% in the test with U251 CNS; 86% in the test with PC-3 prostate; 25.8% in the test on SK-MEL-5 melanoma; 109% in the test on UACC-62 melanoma. Moreover, the figures for the growth with LOX IMVI melanoma and with SK-MEL-28 melanoma were 20% and 69.5%, respectively.
Regarding `CN(C)c1ccc(/C=C2\C=C(c3ccccc3)N(CCc3ccccc3)C2=O)cc1`, the growth with DU-145 prostate was 60.4%; in the test on K-562 leukemia, 90.6%; in the test on MALME-3M melanoma, 57.7%; with MDA-MB-231 breast, 84.6%; in the test with RXF 393 renal, 81.4%; in the test with SF-268 CNS, 43.8%. For the same molecule, the growth is 53.9% in the test on SF-295 CNS; 61.6% in the test with SF-539 CNS; 76.8% in the test on UACC-257 melanoma; 51.7% in the test with M14 melanoma; 83.2% in the test on HCT-15 colon; 77.8% in the test on HT29 colon. For the same molecule, the growth in the test with SNB-75 CNS was -29.1% (active); with SNB-19 CNS, 46.6%; in the test on U251 CNS it was 33.2%; in the test with PC-3 prostate it was 52.3%; with SK-MEL-5 melanoma, 82.7%; in the test on UACC-62 melanoma it was 67.3%. Also, the growth was 48.9% in the test with LOX IMVI melanoma and 89.8% in the test on SK-MEL-28 melanoma.
In the case of `O=S(=O)(NCCNc1cc(-c2c(-c3cccc(O)c3)nc3sccn23)ccn1)c1ccc(Cl)cc1`, the growth is 67.8% with DU-145 prostate; 42.5% in the test with K-562 leukemia; 94% in the test with MALME-3M melanoma; 80.6% in the test on MDA-MB-231 breast; 71.7% with RXF 393 renal; 47.9% in the test with SF-268 CNS. Further, the growth in the test on SF-295 CNS was 85%; in the test on SF-539 CNS, 91.8%; in the test on UACC-257 melanoma it was 95.2%; in the test with M14 melanoma it was 68.2%; with HCT-15 colon, 53.2%; in the test with HT29 colon it was 65.7%. The growth is 8.44% (active) in the test on SNB-75 CNS; 72.7% in the test on SNB-19 CNS; 65.9% with U251 CNS; 49.3% in the test on PC-3 prostate; 30.7% in the test with SK-MEL-5 melanoma; 64.8% in the test with UACC-62 melanoma. Further, the growth in the test on LOX IMVI melanoma was 63.2%; with SK-MEL-28 melanoma it was 95.7%.
